Experimental data as given in the supplement of paper PMC10849652.
Of roughly 7,900 targets only a part is listed; those with a hit were picked by preference. About 0.6% of all pairs of compound and target were hits. Values without a mark were called inactive.

Tests used:
Assay in all cases: log2 fold change, soluble protein after heating vs DMSO (PISA); higher = thermal stabilisation; K562 cells, 10 uM, 30 min; active = over 0.2 and 3.5 SD of the protein, either way, in both replicates (recomputed)
bafetinib = compound: Cc1ccc(NC(=O)c2ccc(CN3CC[C@H](N(C)C)C3)c(C(F)(F)F)c2)cc1Nc1nccc(-c2cncnc2)n1 [bafetinib]
How it was run: (§1)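 Values are thermal stability changes relative to control samples and are taken from duplicates. They are stated as log2 fold changes. Before quantification by TMTpro 16plex LC-MS/MS with equalised channel sums, K562 cells at 2×10^6 cells/mL were treated with 10 μM compound for 30 min, heated in aliquots for 3 min across 48°C-58°C, pooled, extracted in PBS with 0.5% NP-40 at 4°C, and centrifuged at 21,000xg for 90 min to give the soluble supernatant.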

[1] = compound: Cc1cccc(CC(=O)N2CCc3c2ccc(-c2cn(C)c4ncnc(N)c24)c3F)n1
How it was run: as §1

nilotinib = compound: Cc1cn(-c2cc(NC(=O)c3ccc(C)c(Nc4nccc(-c5cccnc5)n4)c3)cc(C(F)(F)F)c2)cn1 [nilotinib]
How it was run: as §1

[2] = compound: Cc1nc(Nc2n[nH]c3c2CN(C(=O)N[C@H](CN(C)C)c2ccccc2)C3(C)C)c2sccc2n1
How it was run: as §1

dasatinib = compound: Cc1nc(Nc2ncc(C(=O)Nc3c(C)cccc3Cl)s2)cc(N2CCN(CCO)CC2)n1 [dasatinib]
How it was run: as §1

[3] = compound: Cc1ncc(-c2ccnc(Nc3ccc(S(C)(=O)=O)cc3)n2)n1C(C)C
How it was run: as §1

[4] = compound: Cn1cc(-c2ccc3c(c2)CCN3C(=O)Cc2cccc(C(F)(F)F)c2)c2c(N)ncnc21
How it was run: as §1

[5] = compound: Cn1cc(-c2ccc3nnc(C(F)(F)c4ccc5ncccc5c4)n3n2)cn1
How it was run: as §1

tipifarnib = compound: Cn1cncc1[C@@](N)(c1ccc(Cl)cc1)c1ccc2c(c1)c(-c1cccc(Cl)c1)cc(=O)n2C [tipifarnib]
How it was run: as §1

mubritinib = compound: FC(F)(F)c1ccc(/C=C/c2nc(COc3ccc(CCCCn4ccnn4)cc3)co2)cc1 [mubritinib]
How it was run: as §1

Chain of UniProt A8MWY0 (A8MWY0 whole entry, looked up): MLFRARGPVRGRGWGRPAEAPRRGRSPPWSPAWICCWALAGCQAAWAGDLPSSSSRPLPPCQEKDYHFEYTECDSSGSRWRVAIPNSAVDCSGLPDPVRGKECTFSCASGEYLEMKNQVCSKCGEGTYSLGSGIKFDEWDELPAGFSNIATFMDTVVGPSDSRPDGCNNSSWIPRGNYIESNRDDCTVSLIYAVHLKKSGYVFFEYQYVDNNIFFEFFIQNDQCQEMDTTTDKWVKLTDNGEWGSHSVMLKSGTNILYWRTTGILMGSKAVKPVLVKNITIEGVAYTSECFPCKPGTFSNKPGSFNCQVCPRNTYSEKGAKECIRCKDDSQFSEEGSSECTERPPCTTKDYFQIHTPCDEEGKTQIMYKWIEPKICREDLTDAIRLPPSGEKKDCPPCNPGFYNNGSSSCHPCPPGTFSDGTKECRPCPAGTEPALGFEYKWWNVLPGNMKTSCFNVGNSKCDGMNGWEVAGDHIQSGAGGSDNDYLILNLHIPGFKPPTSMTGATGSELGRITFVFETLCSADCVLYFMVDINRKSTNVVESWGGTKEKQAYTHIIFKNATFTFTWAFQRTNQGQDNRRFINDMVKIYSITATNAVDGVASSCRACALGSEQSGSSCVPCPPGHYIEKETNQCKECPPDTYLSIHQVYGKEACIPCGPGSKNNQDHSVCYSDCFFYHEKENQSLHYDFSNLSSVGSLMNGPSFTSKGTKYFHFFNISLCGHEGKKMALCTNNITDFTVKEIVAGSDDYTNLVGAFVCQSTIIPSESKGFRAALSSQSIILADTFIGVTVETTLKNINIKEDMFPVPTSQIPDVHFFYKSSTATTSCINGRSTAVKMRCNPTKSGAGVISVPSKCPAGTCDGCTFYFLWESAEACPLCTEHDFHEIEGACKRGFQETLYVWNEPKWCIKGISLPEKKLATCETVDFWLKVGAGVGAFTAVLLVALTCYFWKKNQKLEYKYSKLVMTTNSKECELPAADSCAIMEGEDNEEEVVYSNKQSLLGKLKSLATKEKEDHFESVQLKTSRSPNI
Chain of UniProt P27816 (P27816 whole entry, looked up): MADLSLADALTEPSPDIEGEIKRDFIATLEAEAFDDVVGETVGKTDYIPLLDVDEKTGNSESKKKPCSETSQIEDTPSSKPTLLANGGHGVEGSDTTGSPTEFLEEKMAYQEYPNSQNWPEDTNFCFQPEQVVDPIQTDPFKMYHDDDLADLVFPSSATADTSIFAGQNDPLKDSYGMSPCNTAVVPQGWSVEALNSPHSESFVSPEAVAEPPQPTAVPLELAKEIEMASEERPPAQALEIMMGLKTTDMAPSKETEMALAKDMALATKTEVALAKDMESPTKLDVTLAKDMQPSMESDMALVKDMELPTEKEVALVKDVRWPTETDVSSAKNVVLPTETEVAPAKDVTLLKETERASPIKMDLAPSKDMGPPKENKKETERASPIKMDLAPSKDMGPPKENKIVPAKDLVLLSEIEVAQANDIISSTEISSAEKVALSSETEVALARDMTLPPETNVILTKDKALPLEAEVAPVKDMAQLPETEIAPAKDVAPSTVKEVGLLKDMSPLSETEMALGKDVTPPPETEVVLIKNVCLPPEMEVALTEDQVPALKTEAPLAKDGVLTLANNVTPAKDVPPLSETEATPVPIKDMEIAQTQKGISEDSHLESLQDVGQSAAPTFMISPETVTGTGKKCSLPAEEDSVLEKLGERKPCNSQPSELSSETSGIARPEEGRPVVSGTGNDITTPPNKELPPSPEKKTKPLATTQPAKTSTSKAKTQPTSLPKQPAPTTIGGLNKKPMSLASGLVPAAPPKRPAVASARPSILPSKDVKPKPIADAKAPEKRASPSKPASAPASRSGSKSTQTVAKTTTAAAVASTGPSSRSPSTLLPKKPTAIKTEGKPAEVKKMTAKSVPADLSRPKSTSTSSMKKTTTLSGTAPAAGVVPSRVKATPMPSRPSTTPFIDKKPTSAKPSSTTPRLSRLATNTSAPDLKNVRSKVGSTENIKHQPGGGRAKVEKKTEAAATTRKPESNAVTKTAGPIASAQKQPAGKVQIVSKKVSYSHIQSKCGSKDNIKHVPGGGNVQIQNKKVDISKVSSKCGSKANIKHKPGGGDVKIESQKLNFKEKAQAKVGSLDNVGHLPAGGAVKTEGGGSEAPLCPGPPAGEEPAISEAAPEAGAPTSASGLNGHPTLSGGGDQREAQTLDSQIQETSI
Chain of UniProt Q6P9B6 (Q6P9B6 whole entry, looked up): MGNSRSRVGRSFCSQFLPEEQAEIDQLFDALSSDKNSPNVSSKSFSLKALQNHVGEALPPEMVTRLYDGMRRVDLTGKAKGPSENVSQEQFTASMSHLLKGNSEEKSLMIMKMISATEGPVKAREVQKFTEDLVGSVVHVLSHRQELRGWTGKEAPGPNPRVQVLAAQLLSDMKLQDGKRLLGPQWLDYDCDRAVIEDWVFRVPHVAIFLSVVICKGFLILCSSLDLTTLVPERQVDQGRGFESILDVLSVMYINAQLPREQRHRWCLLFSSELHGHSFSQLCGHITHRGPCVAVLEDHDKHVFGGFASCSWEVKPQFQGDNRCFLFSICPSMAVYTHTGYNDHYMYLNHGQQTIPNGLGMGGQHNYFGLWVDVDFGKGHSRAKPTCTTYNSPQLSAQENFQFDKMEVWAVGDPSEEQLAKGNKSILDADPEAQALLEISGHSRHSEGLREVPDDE
Chain of UniProt Q9NQ29 (Q9NQ29 whole entry, looked up): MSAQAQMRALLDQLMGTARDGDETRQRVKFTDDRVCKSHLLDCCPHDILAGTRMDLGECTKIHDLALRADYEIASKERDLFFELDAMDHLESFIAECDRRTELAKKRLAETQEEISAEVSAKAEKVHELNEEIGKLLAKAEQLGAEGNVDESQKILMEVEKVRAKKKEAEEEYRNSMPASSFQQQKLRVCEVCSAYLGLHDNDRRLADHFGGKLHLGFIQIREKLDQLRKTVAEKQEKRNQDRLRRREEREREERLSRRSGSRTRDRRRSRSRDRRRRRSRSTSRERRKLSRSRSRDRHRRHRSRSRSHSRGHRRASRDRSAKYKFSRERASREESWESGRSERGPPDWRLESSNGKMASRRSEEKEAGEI
Chain of UniProt P20700 (P20700 whole entry, looked up): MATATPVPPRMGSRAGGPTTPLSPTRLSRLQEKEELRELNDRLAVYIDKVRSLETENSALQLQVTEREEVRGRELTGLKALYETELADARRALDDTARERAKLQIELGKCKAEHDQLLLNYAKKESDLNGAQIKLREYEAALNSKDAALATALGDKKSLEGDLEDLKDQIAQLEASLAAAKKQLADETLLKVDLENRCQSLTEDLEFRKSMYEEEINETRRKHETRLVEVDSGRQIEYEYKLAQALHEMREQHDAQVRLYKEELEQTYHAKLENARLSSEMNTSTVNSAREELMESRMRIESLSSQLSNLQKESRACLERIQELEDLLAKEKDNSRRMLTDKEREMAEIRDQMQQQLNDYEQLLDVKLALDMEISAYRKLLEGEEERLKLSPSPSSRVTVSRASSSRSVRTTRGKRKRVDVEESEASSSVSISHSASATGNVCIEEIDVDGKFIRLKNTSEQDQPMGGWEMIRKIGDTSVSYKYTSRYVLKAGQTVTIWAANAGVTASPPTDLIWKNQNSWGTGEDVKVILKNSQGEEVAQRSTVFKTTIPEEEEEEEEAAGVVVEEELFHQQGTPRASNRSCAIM
Chain of UniProt Q8NC56 (Q8NC56 whole entry, looked up): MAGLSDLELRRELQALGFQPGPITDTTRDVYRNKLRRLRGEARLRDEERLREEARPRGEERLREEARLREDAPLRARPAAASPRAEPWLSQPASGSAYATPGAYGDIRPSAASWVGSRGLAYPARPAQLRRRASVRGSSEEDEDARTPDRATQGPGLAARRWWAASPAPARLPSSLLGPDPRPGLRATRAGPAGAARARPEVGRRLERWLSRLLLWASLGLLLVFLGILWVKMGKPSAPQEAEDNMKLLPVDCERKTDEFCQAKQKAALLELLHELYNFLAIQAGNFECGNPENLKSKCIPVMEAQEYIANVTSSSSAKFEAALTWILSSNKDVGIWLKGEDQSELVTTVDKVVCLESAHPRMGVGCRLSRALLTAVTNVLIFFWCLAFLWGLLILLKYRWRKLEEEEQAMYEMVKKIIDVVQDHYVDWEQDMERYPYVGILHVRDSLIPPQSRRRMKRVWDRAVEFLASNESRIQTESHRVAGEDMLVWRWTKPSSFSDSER
Chain of UniProt Q14974 (Q14974 whole entry, looked up): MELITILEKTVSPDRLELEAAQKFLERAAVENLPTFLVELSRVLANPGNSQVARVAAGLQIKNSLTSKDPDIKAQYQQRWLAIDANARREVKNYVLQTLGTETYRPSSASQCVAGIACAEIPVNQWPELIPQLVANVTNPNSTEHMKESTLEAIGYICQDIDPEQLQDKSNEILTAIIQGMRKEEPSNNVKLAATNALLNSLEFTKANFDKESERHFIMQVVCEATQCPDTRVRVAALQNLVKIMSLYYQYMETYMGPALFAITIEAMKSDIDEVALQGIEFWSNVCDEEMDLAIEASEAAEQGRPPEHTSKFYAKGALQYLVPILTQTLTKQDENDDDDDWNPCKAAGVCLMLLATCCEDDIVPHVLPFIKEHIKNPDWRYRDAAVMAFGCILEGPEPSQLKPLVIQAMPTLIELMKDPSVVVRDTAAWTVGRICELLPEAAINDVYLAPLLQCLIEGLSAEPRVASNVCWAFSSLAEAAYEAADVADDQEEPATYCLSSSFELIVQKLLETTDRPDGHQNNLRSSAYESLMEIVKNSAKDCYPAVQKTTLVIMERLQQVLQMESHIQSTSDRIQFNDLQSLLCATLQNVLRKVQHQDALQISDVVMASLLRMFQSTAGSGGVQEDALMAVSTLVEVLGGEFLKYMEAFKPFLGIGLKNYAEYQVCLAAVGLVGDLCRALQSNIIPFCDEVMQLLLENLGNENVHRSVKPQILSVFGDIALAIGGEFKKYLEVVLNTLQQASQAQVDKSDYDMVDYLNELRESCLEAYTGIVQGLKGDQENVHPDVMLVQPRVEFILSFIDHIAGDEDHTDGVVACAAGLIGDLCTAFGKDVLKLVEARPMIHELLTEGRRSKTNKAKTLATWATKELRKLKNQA

Row | Target | log2 fold change (bafetinib) | log2 fold change [1] | log2 fold change (nilotinib) | log2 fold change [2] | log2 fold change (dasatinib) | log2 fold change [3] | log2 fold change [4] | log2 fold change [5] | log2 fold change (tipifarnib) | log2 fold change (mubritinib)
1 | MAST4 (UniProt O15021) | -0.029 | 0.034 | -0.073 | -0.757 (active) | -0.112 | -0.004 | 0.131 | 0.09 | -0.087 | -0.003
2 | LEMD2 (UniProt Q8NC56) | -0.036 | -0.008 | -0.035 | -0.123 | -0.079 | 0.011 | 0.089 | 0.008 | -0.045 | -0.021
3 | LYN (UniProt P07948) | 0.26 | 0.008 | 0.062 | -0.414 (active) | -0.419 (active) | -0.043 | -0.06 | 0.034 | -0.005 | -0.003
4 | MARK3 (UniProt P27448) | 0.033 | 0.108 | -0.125 | -0.718 (active) | -0.104 | -0.11 | -0.062 | -0.046 | -0.013 | -0.075
5 | MAP4 (UniProt P27816) | 0.008 | 0.005 | 0.008 | 0.008 | 0.049 | -0.01 | -0.033 | -0.029 | 0 | -0.007
6 | MICU1 isoform 3 (UniProt Q9BPX6) | -0.098 | 0.106 | -0.037 | -0.012 | -0.065 | -0.022 | -0.012 | -0.055 | -0.019 | -0.064
7 | MAPKAPK5 (UniProt Q8IW41) | 0.123 | -0.014 | 0.057 | -0.035 | -0.031 | 0.052 | -0.065 | -0.074 | -0.083 | 0.075
8 | MIA2 (UniProt Q96PC5) | -0.068 | -0.029 | -0.002 | -0.048 | -0.051 | -0.038 | -0.058 | 0.041 | 0.029 | -0.046
9 | LEO1 (UniProt Q8WVC0) | -0.003 | 0.008 | -0.125 | -0.045 | 0.049 | -0.094 | -0.026 | 0.023 | -0.009 | 0.035
10 | LMBRD1 (UniProt Q9NUN5) | -0.065 | 0.01 | -0.006 | -0.062 | 0.064 | 0.026 | -0.139 | 0.014 | -0.156 | 0.08
11 | LTO1 (UniProt Q8WV07) | -0.013 | -0.004 | -0.036 | -0.072 | 0 | 0.039 | -0.025 | -0.02 | -0.063 | 0.038
12 | MAP4 (UniProt E7EVA0) | 0.311 | -0.028 | -0.014 | 0.015 | 0.168 | -0.018 | -0.166 | -0.036 | 0.019 | 0.055
13 | IRAK4 (UniProt Q9NWZ3) | -0.047 | 0.236 (active) | -0.089 | -0.047 | -0.143 | -0.01 | 0.011 | 0.035 | -0.116 | -0.031
14 | MAPK14 isoform 2 (UniProt Q16539) | 1.73 (active) | -0.038 | 1.67 (active) | 0.176 | 1.37 (active) | 0.037 | -0.071 | -0.02 | -0.049 | 0
15 | KIAA1324L (UniProt A8MWY0) | -0.099 | 0.022 | 0.042 | -0.031 | 0.025 | -0.003 | 0.022 | 0.029 | 0.047 | 0.091
16 | MEAK7 (UniProt Q6P9B6) | -0.094 | 0.042 | 0.024 | -0.036 | -0.078 | 0.025 | 0.02 | -0.03 | -0.022 | 0.052
17 | LMF2 (UniProt Q9BU23) | -0.068 | 0.024 | 0.047 | -0.014 | 0.033 | 0.026 | 0.021 | 0.022 | 0.019 | 0.052
18 | KIF2C (UniProt Q99661) | 0.1 | 0.122 | -0.082 | -0.054 | -0.15 | 0.032 | 0.053 | 0.039 | -0.103 | 0.081
19 | KIFBP (UniProt Q96EK5) | 0.006 | 0.094 | -0.162 | -0.079 | -0.114 | -0.004 | -0.084 | -0.046 | -0.063 | -0.078
20 | LPIN1 isoform 7 (UniProt Q14693) | -0.076 | 0.051 | -0.038 | 0.046 | -0.016 | -0.079 | -0.025 | -0.058 | -0.019 | 0.095
21 | LRBA, A0A494BZW2 | -0.041 | 0.044 | 0.019 | -0.016 | -0.144 | 0.053 | -0.076 | 0.123 | -0.26 | -0.03
22 | LMNB1 (UniProt P20700) | -0.089 | -0.004 | 0.037 | -0.11 | 0.092 | -0.117 | -0.059 | -0.074 | 0.105 | -0.069
23 | KPNB1 (UniProt Q14974) | 0.029 | 0.029 | -0.129 | -0.09 | -0.072 | -0.018 | -0.09 | -0.045 | -0.12 | 0.019
24 | MAP3K4 isoform 2 (UniProt Q9Y6R4) | -0.059 | -0.095 | 0.008 | 0.221 (active) | 0.534 (active) | 0.027 | -0.031 | 0.021 | -0.032 | 0.016
25 | KLHL18 (UniProt O94889) | 0.027 | -0.252 | 0.005 | -0.021 | -0.187 | 0.025 | 0.061 | -0.027 | 0.044 | -0.017
26 | KEL (UniProt P23276) | -0.027 | -0.002 | 0.017 | -0.032 | -0.019 | 0.004 | 0.083 | 0.003 | 0.031 | -0.591 (active)
27 | LUC7L (UniProt Q9NQ29) | 0.057 | -0.046 | 0.049 | -1.71 (active) | 0.062 | 0.109 | -0.095 | -0.054 | 0.049 | -0.099
28 | IPO13 (UniProt O94829) | -0.11 | -0.006 | -0.001 | -0.094 | -0.021 | 0.071 | -0.022 | -0.025 | -0.106 | 0.06
29 | ILF3 isoform 7 (UniProt Q12906) | 0.082 | -0.028 | -0.02 | 0.244 | 0.155 | 0.297 | -0.179 | -0.089 | 0.057 | -0.031
30 | MARCKSL1 (UniProt P49006) | 0.04 | -0.087 | 0.003 | 0.014 | 0.062 | 0.009 | -0.008 | -0.004 | 0.034 | 0.005
